Experimental data: PubChem BioAssay AID1619 (SRMLSC, 2009)
About 830 (0.38%) of roughly 220,000 compounds were called active.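 How the source made its calls: active means compound inhibiting the enzyme by more than half at any dose during confirmatory dose-response retesting; inconclusive means strong single-dose inhibitors picked by rank but not retested; inactive means the rest.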 Not all results are given here. Potency and affinity values are given separately.

biological target: Leucine aminopeptidase (Plasmodium falciparum (isolate 3D7)) (UniProt Q8IL11); test: P. falciparum M17LAP inhibitors, primary screen, biochemical, fluorogenic H-Leu-NHMec substrate, 1536-well (AID 1619); conditions: recombinant M17LAP, H-Leu-NHMec fluorogenic kinetic assay; at 30 µM; stronger effect = higher value;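 further: plate controls were full reaction with DMSO carrier for no effect and no enzyme background for full effect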
Sequence (Q8IL11 whole entry, looked up): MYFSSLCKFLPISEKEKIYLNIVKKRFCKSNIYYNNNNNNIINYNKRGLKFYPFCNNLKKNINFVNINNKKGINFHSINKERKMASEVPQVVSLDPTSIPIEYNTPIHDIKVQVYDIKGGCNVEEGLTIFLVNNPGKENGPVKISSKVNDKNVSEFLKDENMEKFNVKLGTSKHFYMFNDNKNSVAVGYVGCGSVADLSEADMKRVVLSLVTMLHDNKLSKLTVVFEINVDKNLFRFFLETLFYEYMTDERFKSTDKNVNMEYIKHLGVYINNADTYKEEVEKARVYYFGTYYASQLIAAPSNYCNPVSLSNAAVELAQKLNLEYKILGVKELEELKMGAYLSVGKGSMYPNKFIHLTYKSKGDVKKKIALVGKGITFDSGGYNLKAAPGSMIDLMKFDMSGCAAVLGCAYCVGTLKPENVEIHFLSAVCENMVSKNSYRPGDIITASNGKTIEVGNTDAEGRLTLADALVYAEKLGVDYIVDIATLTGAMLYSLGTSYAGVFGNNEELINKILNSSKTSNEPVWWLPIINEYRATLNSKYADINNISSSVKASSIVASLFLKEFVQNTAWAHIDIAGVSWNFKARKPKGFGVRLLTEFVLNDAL

inhibition, inactive:
CCc1ccc(-n2c(SCC(=O)N3Cc4ccccc4CC3C(=O)O)nnc2-c2ccncc2)cc1 (stereo not drawn) -6.38%
CC(c1ccon1)N(C)Cc1c(C(=O)N(C)Cc2ccccc2)nc2ccccn12 (stereo not drawn) 11.8%
Cc1cc(C(=O)CSc2cccc[n+]2[O-])c(C)n1-c1ccc(Br)cc1 1.39%
CCN1c2ccccc2-c2nc3ccccc3n2C1c1cccnc1 (stereo not drawn) -45%
O=C(COC(=O)CCC(=O)c1ccc(Cl)cc1)NC1CC1 10.9%
O=C(c1ccccc1Cl)N1CCn2c1nc1ccccc12 24.5%
CCOCCCn1c(SCC(=O)Nc2cc(C(C)(C)C)nn2-c2ccccc2)nc2ccccc2c1=O -8.18%
O=C1/C(=C/c2ccc([N+](=O)[O-])cc2)C=C(c2ccccc2)N1c1ccccc1 1.75%
O=C(O)c1cccc(N2C(=O)/C(=C/c3ccc([N+](=O)[O-])cc3)C=C2c2ccccc2)c1 31.6%
CCOC(=O)CC(=O)CSc1nc(C)cc(C)c1C#N -4.47%
COc1cc(NC(=O)c2cccc(C)c2)c(OC)cc1NC(=O)CN1CCOCC1 14.9%
O=C(O)COc1ccccc1/C=C1\SC(=Nc2ccc(F)cc2)N(c2ccc(F)cc2)C1=O 2.19%
CN1C(=O)S/C(=C\c2ccccc2OCc2ccc(C(=O)O)cc2)C1=O 5.62%
O=C(O)COc1ccccc1/C=C1\SC(=S)N(c2cccnc2)C1=O 10.2%
Cc1ccccc1/C=C1\SC(=S)N(/N=C/c2cc([N+](=O)[O-])ccc2O)C1=O 15.5%
Cc1cccc(C2c3[nH]c4ccccc4c3CCN2C(=O)c2cn(C)c3ccccc3c2=O)n1 (stereo not drawn) 8.5%
COCCCNC(=S)N/N=C/c1ccccc1O 19.4%
Cc1cc(C)nc(SCc2nnc(SCC(=O)Nc3ccc(Cl)c(C(F)(F)F)c3)o2)n1 10.2%
CCc1nnc(SCC(=O)Nc2ccccc2)nc1CC 21.8%
CCc1ccc(NC(=O)CSc2nnc(CC)c(CC)n2)cc1 29.2%
O=C(O)CCCC(=O)Nc1cccc(C(F)(F)F)c1 24.8%
CNCC(=O)Nc1ccc(Cl)c(C(F)(F)F)c1 -1.94%
O=C(CSC1=NCCN1)Nc1cccc(C(F)(F)F)c1 -6.47%
Cc1cc(C)nc(/N=C(\NC(=O)C(C)(C)C)Nc2ccc(F)cc2)n1 12.7%
CN(C)CCNC(=S)Nc1ccc(-c2nc3ccccc3[nH]2)cc1 18.8%
COc1ccc(-c2csc3nc(C)nc(N4CCN(c5ccc(C(C)=O)cc5)CC4)c23)cc1OC -3.5%
COCCSc1ccccc1C(=O)N1CCCC(C)C1 (stereo not drawn) -3.2%
CC(C)(C)C(=O)Nc1cccc(-c2ncon2)c1 1.81%
NS(=O)(=O)c1ccc(NC(=O)Cn2ncc3c2-c2ccccc2OC3)cc1 -1.22%
COc1ccc(OC)c(CNC(=O)Cc2c(C(=O)O)[nH]c3ccccc23)c1 28.4%
COc1cccc(CNC(=O)Cc2c(C(=O)O)[nH]c3ccccc23)c1 8.02%
Cc1ccc(NC(=O)C(=O)NCC2CCCO2)cc1C (stereo not drawn) -1.64%
COc1ccc(S(=O)(=O)Nc2nncs2)cc1 54.3%
COCc1nnc(NS(=O)(=O)c2ccc(C)cc2)s1 4.91%
Cc1ccccc1NC(=O)CSc1nc(N)c(C#N)cc1C#N -1.94%
Cc1ccc(C)c(NC(=O)CSc2nc(C)cc(C)c2C#N)c1 11.2%
Cc1cc(C)c(C#N)c(SCC(=O)Nc2ccccc2C(N)=O)n1 -14.1%
COCc1cc(C)nc(SCC(=O)Nc2ccccc2C)c1C#N -1.72%
Cc1nc(SCC(=O)Nc2ccc(F)cc2)c(C#N)c(C)c1CC(=O)c1ccc(Br)cc1 -7.6%
Cc1cc(C)c(C#N)c(SCC(=O)Nc2ccc3c(c2)OCO3)n1 2.63%
COc1ccc(-c2cc(C(F)(F)F)c(C#N)c(SCC(=O)Nc3ccccc3C#N)n2)cc1 -5.46%
Cc1cc(C)c(C#N)c(SCC(=O)Nc2ccccc2C)n1 -11.6%
O=C(NCCc1c[nH]c2ccccc12)/C(=C/c1cccnc1)NC(=O)c1cccs1 7.81%
Cc1ccc(NC(=O)CCCN2C(=S)NC(C)(C)CC2C)cc1 (stereo not drawn) 4.19%
CCCN(c1nc(C)cc(OC)n1)S(=O)(=O)c1ccccc1 -8.31%
COc1ccc(-c2[nH]nc3c2C(c2ccsc2)C(C#N)=C(N)O3)cc1 (stereo not drawn) 72.1%
N#CC1=C(N)Oc2n[nH]c(-c3cccs3)c2C1c1cccnc1 (stereo not drawn) 24.1%
N#CC1=C(N)Oc2n[nH]c(-c3ccncc3)c2C1c1ccsc1 (stereo not drawn) 27.9%
Cc1cc(-c2[nH]nc3c2C(c2ccc(Cl)cc2)C(C#N)=C(N)O3)c(C)s1 (stereo not drawn) 23.3%
Cc1cc(-c2[nH]nc3c2C(c2ccsc2)C(C#N)=C(N)O3)c(C)s1 (stereo not drawn) 45.6%
CCOc1ccc(-c2[nH]nc3c2C(c2cccnc2)C(C#N)=C(N)O3)cc1 (stereo not drawn) 24.6%
Cc1cc(NS(=O)(=O)c2ccc(NC(=O)c3ccc(Br)o3)cc2)nc(C)n1 4.58%
N/C(=N\OC(=O)CCC1CCCC1)c1ccccn1 7.09%
CCOn1c(-n2nc(C)cc2C)nc2ccccc2c1=O -1.28%
Cc1ccc(-c2noc(CCC(=O)NCC3CCN(Cc4cccc(C)c4)CC3)n2)cc1 -0.25%
COc1cc(/C=C2/NC(=O)N(Cc3ccccc3F)C2=O)ccc1Oc1ccc([N+](=O)[O-])cn1 -10.8%
COc1cccc(CN2CCN(C3CCN(c4ccccc4F)CC3)CC2CCO)c1 (stereo not drawn) 3.43%
COc1ccc(NC(=O)CSc2ccccc2)c([N+](=O)[O-])c1 13%
COc1ccc(NC(=O)CSc2ccccn2)c([N+](=O)[O-])c1 4.06%
CCOc1ccc(NC(=O)Cc2cccc3ccccc23)c([N+](=O)[O-])c1 33.7%
CCOc1ccc(OCC(=O)Nc2ccc(OC)cc2[N+](=O)[O-])cc1 -4.57%
CCOc1ccc(NC(=O)COc2ccccc2)c([N+](=O)[O-])c1 4.93%
COc1ccc(NC(=O)CSc2nncn2C)c([N+](=O)[O-])c1 41.3%
